# From the supplement of paper PMC4022240
# ± gives the standard deviation.
# T1: HaloTag-ATRX ADD domain (163-292)
# T1 chain: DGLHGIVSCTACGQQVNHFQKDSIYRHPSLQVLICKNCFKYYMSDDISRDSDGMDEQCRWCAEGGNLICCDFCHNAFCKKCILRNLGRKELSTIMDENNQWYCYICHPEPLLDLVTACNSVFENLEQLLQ
# Tests used:
# Assay in all cases: peptide microarray binding signal (635 nm), min-max normalized on array (fraction of array maximum); higher = stronger binding
# Conditions in all cases: peptide region: H3 30-42
# [1] = molecular target: T1, HaloTag-ATRX ADD domain (163-292)
# Summary of the method: (§1)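 Arrays carried histone 13-mer peptide–cellulose conjugates printed in triplicate on nitrocellulose alongside a Cy3 tracer. After overnight blocking at 4°C, they were incubated for 1 h at 4°C with biotin-labelled HaloTag reader fusions (10 nM to 1 μM) plus streptavidin-Alexa Fluor 647, or with rabbit histone antibodies (1:10,000 to 1:2,000) plus anti-rabbit Alexa 647. Scanning on an Axon GenePix 4000B used 635 nm for signal and 532 nm for misprints. The binding signal reported is each triplicate's mean spot intensity after per-library min-max scaling.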
# [2] = molecular target: HaloTag-ING2 PHD (mouse Ing2 200-280)
# Summary of the method: as §1
# [3] = molecular target: anti-H3K4me3 antibody ab8580
# Summary of the method: as §1
# [4] = molecular target: anti-H3K9me3 antibody ab8898
# Summary of the method: as §1
# [5] = peptide modifications: H3K36me1 H3K37me1, binder concentration: 1:2,000 dilution
# [6] = peptide modifications: H3K36me1 H3K37me1, binder concentration: 1:10,000 dilution
# [7] = peptide modifications: H3K36me1 H3K37me3, binder concentration: 1:2,000 dilution
# [8] = peptide modifications: H3K36me1 H3K37me3, binder concentration: 1:10,000 dilution
# [9] = peptide modifications: H3K36me2 H3K37me2, binder concentration: 1:2,000 dilution
# [10] = peptide modifications: H3K36me2 H3K37me2, binder concentration: 1:10,000 dilution
# [11] = peptide modifications: H3K36me2 H3K37ac, binder concentration: 1:2,000 dilution
# [12] = peptide modifications: H3K36me2 H3K37ac, binder concentration: 1:10,000 dilution
# [13] = peptide modifications: H3T32ph H3K36me1, binder concentration: 1:2,000 dilution
# [14] = peptide modifications: H3T32ph H3K36me1, binder concentration: 1:10,000 dilution
# [15] = peptide modifications: H3K36me3 H3K37me2, binder concentration: 1:2,000 dilution
# [16] = peptide modifications: H3K36me3 H3K37me2, binder concentration: 1:10,000 dilution
# [17] = peptide modifications: H3T32ph H3K36me3, binder concentration: 1:2,000 dilution
# [18] = peptide modifications: H3T32ph H3K36me3, binder concentration: 1:10,000 dilution
# [19] = peptide modifications: H3K36me2 H3K37me3, binder concentration: 1:2,000 dilution
# [20] = peptide modifications: H3K36me2 H3K37me3, binder concentration: 1:10,000 dilution
# [21] = peptide modifications: H3K37me2, binder concentration: 1:2,000 dilution
# [22] = peptide modifications: H3K37me2, binder concentration: 1:10,000 dilution
# [23] = peptide modifications: H3T32ph H3K36ac, binder concentration: 1:2,000 dilution
# [24] = peptide modifications: H3T32ph H3K36ac, binder concentration: 1:10,000 dilution
binder,measurement,setting,value
PATGGVKKPHRYR [H3 30-42 P A T G G V Kme Kme P H R Y R],peptide microarray binding signal,"[1]; peptide modifications: H3K36me1 H3K37me1, binder concentration: 50 nM",0.00245 ± 4.3e-05
same,peptide microarray binding signal,"[1]; peptide modifications: H3K36me1 H3K37me1, binder concentration: 500 nM",0.0039 ± 0.00015
same,peptide microarray binding signal,"[2]; peptide modifications: H3K36me1 H3K37me1, binder concentration: 10 nM",0.00424 ± 0.00021
same,peptide microarray binding signal,"[2]; peptide modifications: H3K36me1 H3K37me1, binder concentration: 100 nM",0.000496 ± 9.7e-06
same,peptide microarray binding signal,[3]; [5],0.000189 ± 2e-06
same,peptide microarray binding signal,[3]; [6],0.00559 ± 0.0011
same,peptide microarray binding signal,[4]; [5],0.00157 ± 0.00052
same,peptide microarray binding signal,[4]; [6],0.00254 ± 0.00014
PATGGVKKPHRYR [H3 30-42 P A T G G V Kme Kme3 P H R Y R],peptide microarray binding signal,"[1]; peptide modifications: H3K36me1 H3K37me3, binder concentration: 50 nM",0.00135 ± 1.7e-05
same,peptide microarray binding signal,"[1]; peptide modifications: H3K36me1 H3K37me3, binder concentration: 500 nM",0.00229 ± 8.8e-05
same,peptide microarray binding signal,"[2]; peptide modifications: H3K36me1 H3K37me3, binder concentration: 10 nM",0.00203 ± 8.9e-05
same,peptide microarray binding signal,"[2]; peptide modifications: H3K36me1 H3K37me3, binder concentration: 100 nM",0.00191 ± 0.00013
same,peptide microarray binding signal,[3]; [7],0.000359 ± 2.1e-05
same,peptide microarray binding signal,[3]; [8],0.000514 ± 1.1e-05
same,peptide microarray binding signal,[4]; [7],0.0008 ± 8.7e-05
same,peptide microarray binding signal,[4]; [8],0.000807 ± 1.5e-05
PATGGVKKPHRYR [H3 30-42 P A T G G V Kme2 Kme2 P H R Y R],peptide microarray binding signal,"[1]; peptide modifications: H3K36me2 H3K37me2, binder concentration: 50 nM",0.00185 ± 1.5e-05
same,peptide microarray binding signal,"[1]; peptide modifications: H3K36me2 H3K37me2, binder concentration: 500 nM",0.00476 ± 0.00025
same,peptide microarray binding signal,"[2]; peptide modifications: H3K36me2 H3K37me2, binder concentration: 10 nM",0.00501 ± 0.00021
same,peptide microarray binding signal,"[2]; peptide modifications: H3K36me2 H3K37me2, binder concentration: 100 nM",0.00227 ± 0.00036
same,peptide microarray binding signal,[3]; [9],0.000396 ± 7e-06
same,peptide microarray binding signal,[3]; [10],0.000799 ± 5.8e-05
same,peptide microarray binding signal,[4]; [9],0.00267 ± 8.5e-05
same,peptide microarray binding signal,[4]; [10],0.00104 ± 2.8e-05
PATGGVKKPHRYR [H3 30-42 P A T G G V Kme2 Kac P H R Y R],peptide microarray binding signal,"[1]; peptide modifications: H3K36me2 H3K37ac, binder concentration: 50 nM",0.00094 ± 1.9e-05
same,peptide microarray binding signal,"[1]; peptide modifications: H3K36me2 H3K37ac, binder concentration: 500 nM",0.000857 ± 1.5e-05
same,peptide microarray binding signal,"[2]; peptide modifications: H3K36me2 H3K37ac, binder concentration: 10 nM",0.0544 ± 0.07
same,peptide microarray binding signal,"[2]; peptide modifications: H3K36me2 H3K37ac, binder concentration: 100 nM",0.00354 ± 0.00098
same,peptide microarray binding signal,[3]; [11],0.000529 ± 1.4e-05
same,peptide microarray binding signal,[3]; [12],0.000685 ± 4.7e-05
same,peptide microarray binding signal,[4]; [11],0.000438 ± 1.5e-05
same,peptide microarray binding signal,[4]; [12],0.000461 ± 8.7e-06
PATGGVKKPHRYR [H3 30-42 P A Tph G G V Kme K P H R Y R],peptide microarray binding signal,"[1]; peptide modifications: H3T32ph H3K36me1, binder concentration: 50 nM",0.00552 ± 0.00021
same,peptide microarray binding signal,"[1]; peptide modifications: H3T32ph H3K36me1, binder concentration: 500 nM",0.00914 ± 0.00072
same,peptide microarray binding signal,"[2]; peptide modifications: H3T32ph H3K36me1, binder concentration: 10 nM",0.00871 ± 0.00013
same,peptide microarray binding signal,"[2]; peptide modifications: H3T32ph H3K36me1, binder concentration: 100 nM",0.0167 ± 0.0011
same,peptide microarray binding signal,[3]; [13],0.00193 ± 0.00024
same,peptide microarray binding signal,[3]; [14],0.00257 ± 0.00014
same,peptide microarray binding signal,[4]; [13],0.00118 ± 0.00016
same,peptide microarray binding signal,[4]; [14],0.00144 ± 0.00011
PATGGVKKPHRYR [H3 30-42 P A T G G V Kme3 Kme2 P H R Y R],peptide microarray binding signal,"[1]; peptide modifications: H3K36me3 H3K37me2, binder concentration: 50 nM",0.002539 ± 1.1e-05
same,peptide microarray binding signal,"[1]; peptide modifications: H3K36me3 H3K37me2, binder concentration: 500 nM",0.00462 ± 0.00097
same,peptide microarray binding signal,"[2]; peptide modifications: H3K36me3 H3K37me2, binder concentration: 10 nM",0.00471 ± 0.0004
same,peptide microarray binding signal,"[2]; peptide modifications: H3K36me3 H3K37me2, binder concentration: 100 nM",0.00347 ± 0.00061
same,peptide microarray binding signal,[3]; [15],0.00132 ± 0.00026
same,peptide microarray binding signal,[3]; [16],0.00805 ± 0.0039
same,peptide microarray binding signal,[4]; [15],0.00571 ± 0.0035
same,peptide microarray binding signal,[4]; [16],0.00363 ± 0.00092
PATGGVKKPHRYR [H3 30-42 P A Tph G G V Kme3 K P H R Y R],peptide microarray binding signal,"[1]; peptide modifications: H3T32ph H3K36me3, binder concentration: 50 nM",0.00426 ± 9.2e-05
same,peptide microarray binding signal,"[1]; peptide modifications: H3T32ph H3K36me3, binder concentration: 500 nM",0.00686 ± 0.00012
same,peptide microarray binding signal,"[2]; peptide modifications: H3T32ph H3K36me3, binder concentration: 10 nM",0.00925 ± 0.00068
same,peptide microarray binding signal,"[2]; peptide modifications: H3T32ph H3K36me3, binder concentration: 100 nM",0.0248 ± 0.0061
same,peptide microarray binding signal,[3]; [17],0.0335 ± 0.008
same,peptide microarray binding signal,[3]; [18],0.0116 ± 0.0022
same,peptide microarray binding signal,[4]; [17],0.0489 ± 0.013
same,peptide microarray binding signal,[4]; [18],0.0155 ± 0.0012
PATGGVKKPHRYR [H3 30-42 P A T G G V Kme2 Kme3 P H R Y R],peptide microarray binding signal,"[1]; peptide modifications: H3K36me2 H3K37me3, binder concentration: 50 nM",0.00266 ± 7.1e-05
same,peptide microarray binding signal,"[1]; peptide modifications: H3K36me2 H3K37me3, binder concentration: 500 nM",0.00343 ± 0.00019
same,peptide microarray binding signal,"[2]; peptide modifications: H3K36me2 H3K37me3, binder concentration: 10 nM",0.00298 ± 6.6e-05
same,peptide microarray binding signal,"[2]; peptide modifications: H3K36me2 H3K37me3, binder concentration: 100 nM",0.00454 ± 0.00042
same,peptide microarray binding signal,[3]; [19],0.0016 ± 0.00015
same,peptide microarray binding signal,[3]; [20],0.00126 ± 3.7e-05
same,peptide microarray binding signal,[4]; [19],0.00429 ± 0.0012
same,peptide microarray binding signal,[4]; [20],0.00133 ± 4e-05
PATGGVKKPHRYR [H3 30-42 P A T G G V K Kme2 P H R Y R],peptide microarray binding signal,"[1]; peptide modifications: H3K37me2, binder concentration: 50 nM",0.0036 ± 0.00019
same,peptide microarray binding signal,"[1]; peptide modifications: H3K37me2, binder concentration: 500 nM",0.00771 ± 0.00019
same,peptide microarray binding signal,"[2]; peptide modifications: H3K37me2, binder concentration: 10 nM",0.0121 ± 0.00097
same,peptide microarray binding signal,"[2]; peptide modifications: H3K37me2, binder concentration: 100 nM",0.0202 ± 0.002
same,peptide microarray binding signal,[3]; [21],0.00302 ± 0.00039
same,peptide microarray binding signal,[3]; [22],0.00297 ± 0.00012
same,peptide microarray binding signal,[4]; [21],0.00163 ± 0.00014
same,peptide microarray binding signal,[4]; [22],0.001441 ± 1.4e-05
PATGGVKKPHRYR [H3 30-42 P A Tph G G V Kac K P H R Y R],peptide microarray binding signal,"[1]; peptide modifications: H3T32ph H3K36ac, binder concentration: 50 nM",0.00502 ± 0.00015
same,peptide microarray binding signal,"[1]; peptide modifications: H3T32ph H3K36ac, binder concentration: 500 nM",0.0116 ± 0.0013
same,peptide microarray binding signal,"[2]; peptide modifications: H3T32ph H3K36ac, binder concentration: 10 nM",0.0123 ± 0.00025
same,peptide microarray binding signal,"[2]; peptide modifications: H3T32ph H3K36ac, binder concentration: 100 nM",0.023 ± 0.0019
same,peptide microarray binding signal,[3]; [23],0.00191 ± 0.00028
same,peptide microarray binding signal,[3]; [24],0.00257 ± 0.00023
same,peptide microarray binding signal,[4]; [23],0.00193 ± 0.00036
same,peptide microarray binding signal,[4]; [24],0.00167 ± 0.00013
